Screening data: PubChem BioAssay, National Center for Advancing Translational Sciences (NCATS)
Compounds with a hit are over-represented: about 1% of the library has one in this group of screens.
gsp antagonist – gsp mutant antagonism. gsp-mutant cells, cAMP HTRF, 30 min. 0.4% of 340,000 active. Potency, µM (titrated, usually from 76.9 µM), for inactives: top-dose activity change, negative = inhibition, hits mostly inhibitors. AID 624288; calls by dose curve; cell line not stated here;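 further: intracellular cAMP measured with PDE inhibitor Ro 20-1724 present during compound exposure; potency means the concentration at half of the fitted maximal effect; on the % scale 0 is the no-effect control and ±100 the full control effect; nearly all actives have a fitted effect of over 65% in size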
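Cells, 2000/well, grown 16–24 h in DMEM 10% FBS with 0.5 mg/ml G418, then compounds plus […] (300 uM addition stock), 30 min at 37C. cAMP read by HTRF (cAMP-d2 and anti-cAMP antibody-K in lysis buffer) after 30 min RT.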
gsp ag – agonists of gsp mutant (McCune-Albright syndrome); 0.13% of 340,000 active; Potency, µM (series often up to 76.9 µM), for inactives: top-dose activation (cAMP increase), usual class: activators; AID 624287; gsp mutant cells, cAMP HTRF, 30 min; active means well fitted activation curve with a large enough effect; inconclusive means small, poorly fitted or top-dose-only effect, or another doubt; inactive means no such curve, though single readings can be large or run the other way; cell line not stated here;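 further: phosphodiesterase inhibitor Ro 20-1724 added with compounds to block cAMP breakdown; potency means the concentration at half of the fitted maximal effect; nearly all actives have a fitted effect of over 60% in size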
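Cells in DMEM/10% FBS with G418 were pretreated with compounds in DMSO plus […] (300 uM stock) for 30 min at 37C. cAMP was measured by HTRF (cAMP-d2 plus anti-cAMP antibody-K) after 30 min at room temperature.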
RXFP1 agonist – RXFP1 (human) receptor agonism; Potency, µM (doses to about 57.5 µM), for inactives: at the top dose activation, actives largely listed as activators; 0.3% of 370,000 active; Q9HBX9; HEK293T-RXFP1 cAMP TR-FRET, 30 min; response scale: percent of porcine relaxin response, buffer zero; AID 2676; active means well fitted activation curve with a large enough effect; inconclusive means small, poorly fitted or top-dose-only effect; further: potency means the concentration at half of the fitted maximal effect; on the % scale 0 is the no-effect control and ±100 the full control effect; nearly all actives have a fitted effect of over 60% in size
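HEK293T cells stably expressing RXFP1 were pretreated with the PDE4 inhibitor Ro 20174, exposed to compounds for 30 min at 37C, lysed, and cAMP was read by TR-FRET. Data normalized to buffer (basal) and 29 nM porcine relaxin (100%).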
TSHR antagonist – human thyrotropin receptor antagonism; P16473; AID 504810; TSHR-expressing cells, TSH-stimulated cAMP HTRF, 2 h; stronger effect = lower value; 0.2% of 330,000 active; activity change, negative = inhibition, % at 11.5 µM;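 active means activity change below a set negative limit, meaning inhibition stronger than a set level, cut at about -70% in these data; inconclusive means activity change between two set negative limits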; further: on the % scale 0 is the no-effect control and ±100 the full control effect
Target sequence (P16473 whole entry, looked up): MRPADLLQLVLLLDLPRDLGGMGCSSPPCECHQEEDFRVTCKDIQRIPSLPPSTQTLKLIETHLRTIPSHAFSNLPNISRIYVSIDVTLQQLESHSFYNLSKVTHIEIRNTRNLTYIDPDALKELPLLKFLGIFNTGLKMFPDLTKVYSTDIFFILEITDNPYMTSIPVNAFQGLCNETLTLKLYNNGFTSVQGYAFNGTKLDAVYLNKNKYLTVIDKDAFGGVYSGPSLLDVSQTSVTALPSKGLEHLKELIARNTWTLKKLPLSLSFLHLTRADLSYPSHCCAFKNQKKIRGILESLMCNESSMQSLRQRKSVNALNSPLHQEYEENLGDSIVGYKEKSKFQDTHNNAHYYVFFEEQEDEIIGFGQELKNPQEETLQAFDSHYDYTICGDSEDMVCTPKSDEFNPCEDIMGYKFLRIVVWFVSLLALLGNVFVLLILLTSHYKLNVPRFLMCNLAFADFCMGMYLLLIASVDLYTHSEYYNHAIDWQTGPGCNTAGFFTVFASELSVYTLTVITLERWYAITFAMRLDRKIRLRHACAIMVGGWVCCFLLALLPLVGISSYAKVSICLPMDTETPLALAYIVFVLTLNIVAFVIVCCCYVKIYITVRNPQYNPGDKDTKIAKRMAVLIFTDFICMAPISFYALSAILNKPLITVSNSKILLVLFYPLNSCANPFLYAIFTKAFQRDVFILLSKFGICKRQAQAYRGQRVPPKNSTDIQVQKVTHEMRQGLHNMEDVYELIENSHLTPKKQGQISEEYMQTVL
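Cell-based HTRF cAMP assay; TSHR cells + compound, TSH EC80 (4nM final), 2 h, 37 deg C. Lysis with anti-cAMP cryptate and cAMP-d2, 30 min RT, read 665/620 nm.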
RXFP1 antagonist – blocks the human relaxin receptor RXFP1; activity change, negative = inhibition, % at 57.5 µM; HEK293-RXFP1, relaxin-stimulated cAMP HTRF, 30 min; stronger effect = lower value; 0.59% of 350,000 active; AID 1259400; Q9HBX9;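 active means activity change of -60% or lower, but not beyond a set lower limit; inconclusive means change between -60% and -40%, or beyond the set limit; inactive means change above -40%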; further: on the % scale 0 is the no-effect control and ±100 the full control effect
Numbers without * were called inactive; ? = inconclusive; · = no result given; ! = a repeat was not active; [ ] = another dose, or the depositor's remark.

SMILES	gsp antagonist	gsp ag	RXFP1 agonist	TSHR antagonist	RXFP1 antagonist
O=C(N/N=C\c1ccncc1)c1ccccc1O	3.7%	-11.4%[15.4 µM]	2.4%	37.9	-0.7
COC(=O)c1ccc2nc(NC(=O)C3CCCCC3)sc2c1	3.0%	-43.8%	5.6%	15.2	-9.3
O=C(CC1C(=O)NCCN1Cc1cccc(F)c1F)NCCCC1CCCC1 (stereo not given)	0.6%	-41.4%	0.1%	-82.4*	0.5
COc1cccc(-c2cc(C(F)(F)F)nc(-n3nc(C)c(Br)c3C)n2)c1	·	·	21.4%	·	-27.9
Cc1ccc(NC(=O)Cn2cc(C(=O)C3CC3)c3ccccc32)cc1	9.0%	17.1%[15.4 µM]	10µM*!	-5.6	-2.2
COc1ccc(CNC(=O)c2cnc3sc(N4CCC(C)CC4)nn3c2=O)c(OC)c1	·	·	-0.8%	·	-6.5
COc1ccccc1CNC(=O)c1cccc(NC(=O)N2CCSc3ncccc32)c1	·	·	1.6%	·	-27.6
O=C(Nc1ccc(F)c(F)c1)c1ccc(=O)n(Cc2ccc(F)cc2)c1	·	·	-1.1%	·	·
COCCn1c(=N)c(C(=O)NCCc2ccc(OC)cc2)cc2c(=O)n3cccc(C)c3nc21	12.3%	1.1%	1.0%	0.5	-13.1
Cc1cccc2c1N(Cc1ccccc1OCCC(C)C)C(=O)C2=O	·	·	-1.1%	·	-17.5
CSc1cc(-c2ccc(Cl)cc2)n(Cc2ccccc2)c(=O)c1C#N	3.0%	-48.7%	22.4µM*	24.9	1.6
O=C(COc1cccc(C(F)(F)F)c1)NCC(c1ccco1)N1CCCCC1 (stereo not given)	5.3%	-4.0%[15.4 µM]	0.7%	-4.9	-61.0*
N#Cc1ccccc1-c1csc(N2CCC(C(N)=O)CC2)n1	·	·	·	17.1	·
Cc1cc(C(=O)CSc2nnc(-c3ccccc3)n2Cc2ccc3c(c2)OCO3)c(C)n1C	-18.4%	3.5%	0.5%	-6.2	-4.0
Cn1nc(C(F)(F)F)c(-c2ccc(F)cc2)c1NC(=O)Nc1ccc(F)cc1	-11.5%	14.3%[15.4 µM]	-3.6%	-18.4	-16.3
CC(=O)c1c(C)[nH]c(C(=O)OCC(=O)Nc2ccc(C)cc2[N+](=O)[O-])c1C	?	-17.7%	0.7%	-25.4	-5.7
Cc1ccc(C(=O)NNc2cc(N3CCCC3)nc(N3CCCC3)n2)cc1	2.7%	6.8%	-0.1%	-6.0	-62.3*
CCOCCCNC(=O)c1cn(C)c2ccc(S(=O)(=O)N3CCCC3)cc2c1=O	-7.5%	-46.7%	5.1%	0.6	-12.9
O=S(=O)(Nc1cccc(-c2ccc(N3CCOCC3)nn2)c1)c1ccc(F)c(C(F)(F)F)c1	·	·	-1.3%	·	-6.7
CCc1nnc(NC(=O)c2nc(S(=O)(=O)Cc3ccc(C)cc3)ncc2Cl)s1	28.2µM*	-8.2%[15.4 µM]	-0.1%	-18.9	-24.6
CC[n+]1c(/C=C/c2ccc(N(C)C)cc2)ccc2ccccc21	?	20.0%	3.3%	-49.4	-91.3*
COc1ccc(C(=O)N2c3nc(-c4ccco4)nn3C3(CCCCC3)[C@@H]3CCCC[C@@H]32)cc1OC	·	·	0.1%	·	-25.7
Cc1cc(/C=N\NC(=O)c2cccs2)c(C)n1-c1ccc2ncccc2c1	39.8µM*	25.9%	-1.2%	-8.9	-2.6
CCc1cc2c(=O)n(-c3ccccc3)c(SCC(N)=O)nc2s1	7.08µM*	6.5%	0.3%	-16.0	-11.1
O=C(CCN1C(=O)/C(=C/c2ccccc2F)SC1=S)Nc1cccnc1	?	-2.0%	1.8%	4.6	-8.1
SMILES	gsp antagonist	gsp ag	RXFP1 agonist	TSHR antagonist	RXFP1 antagonist
Cc1ccc(CNC(=O)c2ccc3c(=O)n(CCCN4CCCC4=O)c(=S)[nH]c3c2)cc1	1.7%	?	1.7%	14.1	-0.5
COc1ccc(-c2nc3c4ccccc4n(CC(=O)N4CCN(c5ccc(F)cc5)CC4)c(=O)n3n2)cc1	·	·	1.2%	·	-4.6
CCOC(=O)c1ccc(NC(=O)c2sc3nc(N4CCOCC4)c4c(c3c2N)CCCC4)cc1	-2.1%	17.8µM*	9.1%	2.0	28.3
O=C(O)c1ccc(NC(=S)NC(=O)c2ccc(-c3ccccc3)cc2)cc1	20µM*	-22.7%	0.7%	-11.3	?
O=C(COc1ccccc1)NNc1c2ccccc2nc2ccccc12	39.8µM*	-50.6%	-0.3%	?	-24.5
CCS(=O)(=O)c1oc(-c2ccc(F)cc2)nc1S(=O)(=O)c1ccccc1	·	·	-1.4%	·	-107.1*
Cc1ccc(NC(=O)Nc2c[nH]c(=O)[nH]c2=O)c(Cl)c1	·	·	-1.1%	·	0.7
O=C1c2ccccc2NC(c2ccc(Br)s2)N1O (stereo not given)	-1.7%	15.8µM*	·	·	-1.2
Cc1ccc2nc(N/C(=N/S(=O)(=O)c3ccc(F)cc3F)c3ccccc3)sc2c1	-8.8%	6.2%[15.4 µM]	-2.4%	-16.3	-18.0
Fc1cccc(Cl)c1CNCc1cccnc1	15.2%	-3.8%	0.5%	-106.5*	1.5
O=C(Nc1nc(-c2cc(F)ccc2F)cs1)c1cccc(N2C(=O)CCC2=O)c1	39.8µM*	-6.5%	-0.6%	-6.7	-39.8
O=C(C=Cc1cccc(Cl)c1)c1ccccc1	1.2%	?	·	·	-61.6*
COc1ccc(NC(=O)CSc2nc3nc(C)c(Cc4ccccc4)c(C)n3n2)cc1OC	·	·	6.3%	·	-8.2
CCn1c2ccccc2c2cc(/C=N/NC(=O)c3ccc(O)cc3)ccc21	28.2µM*	-21.3%[15.4 µM]	-0.3%	0.5	-23.1
COc1ccc(NC(=O)c2nc(S(=O)(=O)Cc3ccc(C)cc3)ncc2Cl)cc1	·	·	2.9%	·	-117.7*
CN1CCC(NCCC(c2ccc(F)cc2)c2ccc(Cl)cc2)CC1 (stereo not given)	11.0%	-1.9%[15.4 µM]	-0.2%	10.1	-85.5*
COc1ccc(C)cc1NC(=O)Cn1cc(S(=O)(=O)N2CCC(C)CC2)c2ccccc2c1=O	·	·	1.0%	·	·
COc1ccc(NS(=O)(=O)c2cccc(NC(=O)c3ccc(Cl)nc3)c2)cc1	?	5.3%[15.4 µM]	4.3%	-45.1	-71.2*
O=C(COC(=O)CCc1nc2ccccc2s1)NC(=O)NCc1ccco1	11.2µM*	1.0%[15.4 µM]	0.1%	24.7	-8.8
COc1ccc2cc(CNCCOCCOCCNCc3ccc4cc(OC)ccc4c3)ccc2c1	19.0%	3.1%	·	·	-88.7*
CCOc1ccc(/C(O)=C2/C(=O)C(=O)N(c3ccccn3)C2c2ccc(F)cc2)c(C)c1 (stereo not given)	11.0%	15.8µM*	0.0%	-9.6	12.2
CC(C)[C@@H]1CC[C@@H](C)C[C@H]1OC(=O)C[n+]1cc(-c2ccc(Cl)cc2)n2c1CCCCC2	-6.6%	10.8%[15.4 µM]	-0.5%	-12.6	-73.9*
O=C(Nc1sc2c(c1C(=O)O)CCC2)c1ccccc1	22.4µM*	2.5%	1.1%	-26.1	-6.1
Cc1cccc(CNC(=O)c2cnc3c(-c4cccc(C)c4)c(C)nn3c2C)c1	·	·	-1.0%	·	-26.0
O=C(N/N=C/c1c[nH]c2c1ccc1ccccc12)c1ccc([N+](=O)[O-])cc1	-6.6%	-2.4%[15.4 µM]	-1.9%	7.8	-68.3*
CCOC(=O)C1=C(CC)Nc2ccccc2N=C1NC(=O)CCNC(C)=O	-12.7%	-2.4%[15.4 µM]	0.5%	3.7	-74.6*
O=C(O)CSCC(=O)N1CCN(c2ccnc3cc(Cl)ccc23)CC1	12.5%	-57.5%	1.5%	-0.5	-13.2
CCn1c(CC2C(=O)N(C)c3ccccc32)nc2ccccc2c1=O (stereo not given)	·	·	3.5%	·	-2.4
